Data as given in doi:10.1101/2024.03.05.583629.

Target: pT7_6His-AlfaTag-ZIF268 (human, UniProt P18146 335-423)
Test: PADIT-seq
Settings: dsDNA, one strand shown

Row | Sequence | binding signal [log2FC]
1 | CTCGAGGATATCAAGATCTGGCCTCGGCCCCCCACGCGGAACCTCTAGCTAGCCGACTCACTATAGGGATAATCGCCCTGAGCAAAGACC | 0.155 ± 0.108
2 | CTCGAGGATATCAAGATCTGGCCTCGGCCTCCCACGCGGAACCTCTAGCTAGCCGACTCACTATAGGGATAATCGCCCTGAGCAAAGACC | 1.28 ± 0.0958
3 | CTCGAGGATATCAAGATCTGGCCTCGGCGCGTGGTGTGGAACCTCTAGCTAGCCGACTCACTATAGGGATAATCGCCCTGAGCAAAGACC | 0.166 ± 0.105
4 | CTCGAGGATATCAAGATCTGGCCTCGGCGCGTGGTCAGGAACCTCTAGCTAGCCGACTCACTATAGGGATAATCGCCCTGAGCAAAGACC | 0.198 ± 0.102
5 | CTCGAGGATATCAAGATCTGGCCTCGGCGCGTGAGCGGGAACCTCTAGCTAGCCGACTCACTATAGGGATAATCGCCCTGAGCAAAGACC | 0.00935 ± 0.101
6 | CTCGAGGATATCAAGATCTGGCCTCGGCTACCCACGCGGAACCTCTAGCTAGCCGACTCACTATAGGGATAATCGCCCTGAGCAAAGACC | 0.362 ± 0.0981
7 | CTCGAGGATATCAAGATCTGGCCTCGGCCGCCCAAGTGGAACCTCTAGCTAGCCGACTCACTATAGGGATAATCGCCCTGAGCAAAGACC | 0.0066 ± 0.0917
8 | CTCGAGGATATCAAGATCTGGCCTCGGCGCGCCACGCGGAACCTCTAGCTAGCCGACTCACTATAGGGATAATCGCCCTGAGCAAAGACC | 0.0182 ± 0.0932
9 | CTCGAGGATATCAAGATCTGGCCTCGGCGCGTGGTGCGGAACCTCTAGCTAGCCGACTCACTATAGGGATAATCGCCCTGAGCAAAGACC | 0.41 ± 0.0906
10 | CTCGAGGATATCAAGATCTGGCCTCGGCGCGTGGTCTGGAACCTCTAGCTAGCCGACTCACTATAGGGATAATCGCCCTGAGCAAAGACC | 0.117 ± 0.101
11 | CTCGAGGATATCAAGATCTGGCCTCGGCCGCCCACCTGGAACCTCTAGCTAGCCGACTCACTATAGGGATAATCGCCCTGAGCAAAGACC | 0.259 ± 0.108
12 | CTCGAGGATATCAAGATCTGGCCTCGGCGCGTGGTTCGGAACCTCTAGCTAGCCGACTCACTATAGGGATAATCGCCCTGAGCAAAGACC | 0.121 ± 0.0856
13 | CTCGAGGATATCAAGATCTGGCCTCGGCGCGTGGCGTGGAACCTCTAGCTAGCCGACTCACTATAGGGATAATCGCCCTGAGCAAAGACC | 0.0995 ± 0.108
14 | CTCGAGGATATCAAGATCTGGCCTCGGCGCGTGGGACGGAACCTCTAGCTAGCCGACTCACTATAGGGATAATCGCCCTGAGCAAAGACC | 1.73 ± 0.101
15 | CTCGAGGATATCAAGATCTGGCCTCGGCGGTTGGGCGGGAACCTCTAGCTAGCCGACTCACTATAGGGATAATCGCCCTGAGCAAAGACC | 0.0831 ± 0.0849
16 | CTCGAGGATATCAAGATCTGGCCTCGGCGCGCCCGCGGGAACCTCTAGCTAGCCGACTCACTATAGGGATAATCGCCCTGAGCAAAGACC | 0.783 ± 0.131
17 | CTCGAGGATATCAAGATCTGGCCTCGGCGCGTGGAAAGGAACCTCTAGCTAGCCGACTCACTATAGGGATAATCGCCCTGAGCAAAGACC | 0.108 ± 0.113
18 | CTCGAGGATATCAAGATCTGGCCTCGGCGCGTAGGCGGGAACCTCTAGCTAGCCGACTCACTATAGGGATAATCGCCCTGAGCAAAGACC | 3.65 ± 0.0875
19 | CTCGAGGATATCAAGATCTGGCCTCGGCGCGTGGATGGGAACCTCTAGCTAGCCGACTCACTATAGGGATAATCGCCCTGAGCAAAGACC | 0.000457 ± 0.106
20 | CTCGAGGATATCAAGATCTGGCCTCGGCGCGAAAGCGGGAACCTCTAGCTAGCCGACTCACTATAGGGATAATCGCCCTGAGCAAAGACC | 0.0239 ± 0.114
21 | CTCGAGGATATCAAGATCTGGCCTCGGCAGGTGGGCGGGAACCTCTAGCTAGCCGACTCACTATAGGGATAATCGCCCTGAGCAAAGACC | 2.15 ± 0.0839
22 | CTCGAGGATATCAAGATCTGGCCTCGGCGCGTGGGGAGGAACCTCTAGCTAGCCGACTCACTATAGGGATAATCGCCCTGAGCAAAGACC | 0.871 ± 0.0966
23 | CTCGAGGATATCAAGATCTGGCCTCGGCCGCCCATGGGGAACCTCTAGCTAGCCGACTCACTATAGGGATAATCGCCCTGAGCAAAGACC | 0.0348 ± 0.099
24 | CTCGAGGATATCAAGATCTGGCCTCGGCGCGTGGGCAGGAACCTCTAGCTAGCCGACTCACTATAGGGATAATCGCCCTGAGCAAAGACC | 2.8 ± 0.0823
25 | CTCGAGGATATCAAGATCTGGCCTCGGCCAGTGGGCGGGAACCTCTAGCTAGCCGACTCACTATAGGGATAATCGCCCTGAGCAAAGACC | 1.87 ± 0.0948
26 | CTCGAGGATATCAAGATCTGGCCTCGGCACATGGGCGGGAACCTCTAGCTAGCCGACTCACTATAGGGATAATCGCCCTGAGCAAAGACC | 0.18 ± 0.0881
27 | CTCGAGGATATCAAGATCTGGCCTCGGCATACCACGCGGAACCTCTAGCTAGCCGACTCACTATAGGGATAATCGCCCTGAGCAAAGACC | 0.123 ± 0.0818
28 | CTCGAGGATATCAAGATCTGGCCTCGGCCGCCCAGATGGAACCTCTAGCTAGCCGACTCACTATAGGGATAATCGCCCTGAGCAAAGACC | 0.0137 ± 0.113
29 | CTCGAGGATATCAAGATCTGGCCTCGGCGTCCCACGCGGAACCTCTAGCTAGCCGACTCACTATAGGGATAATCGCCCTGAGCAAAGACC | 0.365 ± 0.0872
